A number with no mark means an inactive call. Inconclusive results are not listed. Activity calls are given as the source filed them. Unless noted, the call rests on the fitted dose curve; in most records, active means well fitted curve in the direction sought with a large enough effect in the repeat runs; inconclusive means weak or mixed curves; inactive means no such curve, though single readings can be large; an effect the other way counts as inactive or inconclusive.

Drawing on PubChem BioAssay (Tox21), this text covers Potency and max activation for 30 molecules.

A short description of experiment [1]: Caspase-3/7 induction in HepG2 cells by small molecules, qHTS assay (AID 1346978). Further: nearly all actives have a fitted effect of over 15% in size. A digest of the protocol:
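Wild-type HepG2 cells (2,000/well) were settled 5 h at 37 C, 5% CO2, then exposed to compounds in DMSO for 17 h. Caspase-3/7 activity was read by luminescence 30 min after adding Caspase-Glo 3/7 reagent at room temperature.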

Experiment [2] in a line: Caspase-3/7 induction in CHO-K1 cells by small molecules, qHTS cell viability counter screen (AID 1346979). Further: nearly all actives have a fitted effect of over 35% in size. A digest of the protocol:
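CellTiter-Fluor viability check, qHTS format: wild-type CHO-K1, 16hr compound treatment, 1hr reagent incubation, fluorescence read.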
In general terms: qHTS replaces the single test concentration by a dilution series.

A short description of experiment [3]: Caspase-3/7 induction in CHO-K1 cells by small molecules, qHTS assay (AID 1346980). Further: nearly all actives have a fitted effect of over 15% in size. A digest of the protocol: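 Wild-type cells were seeded at 1,500 per well and settled 5 hr at 37 C, 5% CO2, then exposed to DMSO-dissolved compounds for 17 hr. Caspase-Glo 3/7 reagent was added, and luminescence was read after 30min at room temperature.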
The nature of experiment [4]: Caspase-3/7 induction in HepG2 cells by small molecules, qHTS cell viability counter screen (AID 1346981). Further: series mostly up to about 92 µM; nearly all actives have a fitted effect of over 30% in size. Put shortly: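 In this quantitative HTS counter screen, compounds delivered in DMSO were left on unmodified HepG2 cells for 16 hr at 37 C. Viability was then determined fluorometrically with CellTiter-Fluor, in parallel with caspase-3/7 induction in the same wells.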

Experiment [5] concerns the target Nuclear receptor subfamily 1 group I member 2 (Homo sapiens) (UniProt O75469). The experiment can be described thus: Human pregnane X receptor (PXR) small molecule agonists, qHTS assay (AID 1346982). Further: nearly all actives have a fitted effect of over 35% in size. Further: potency means the concentration at half of the fitted maximal effect. Put shortly:
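Reporter HepG2 cells expressing PXR-Luc are cultured in charcoal-stripped FBS (5%), treated with compounds for 24 hr at 37 C, and assayed by ONE-Glo luminescence after 30 min at room temperature.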

The target of experiment [6] is Acetylcholinesterase (Homo sapiens) (UniProt P22303). The experiment can be described thus: Acetylcholinesterase (AChE) small molecule antagonists: colormetric cell-based qHTS assay (AID 1347395; calls by dose curve; further: nearly all actives have a fitted effect of over 30% in size; further: potency means the concentration at half of the fitted maximal effect). A digest of the protocol:
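AChE inhibition read colorimetrically via DTNB–thiocholine in SH-SY5Y cells. Compound 30 min, substrate 90 min, both 37 C.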

The target is the same in experiment [7]. The experiment can be described thus: Acetylcholinesterase (AChE) small molecule antagonists: enzyme-based qHTS assay (AID 1347397; calls by dose curve; further: nearly all actives have a fitted effect of over 55% in size). The settings on record: Potency: AChE enzyme activity inhibition. Put shortly: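 Tox21 library chemicals are tested in qHTS format against recombinant human AChE. The enzyme, dispensed at 50 mU/mL, sits with compound for 30 min at room temperature. A DTNB–acetylthiocholine cocktail follows, and colour is read after 10 min.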

Experiment [8] addresses Nuclear receptor subfamily 1 group I member 2 (Rattus norvegicus) (UniProt Q9R1A7). The experiment can be described thus: Rat pregnane X receptor (rPXR) activation by small molecules, qHTS assay (AID 1346983). Further: nearly all actives have a fitted effect of over 20% in size. Further: potency means the concentration at half of the fitted maximal effect. The settings on record: rPXR luciferase reporter cells, One-Glo luminescence, 24 h; max activation: stronger effect = higher value. A digest of the protocol:
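Cell-based rPXR luciferase reporter assay, 2,000 cells per well, rested 5hr at 37 C before compound addition in DMSO, then 24 hr at 37 C. One-Glo reagent was added and luminescence read after 30 min at room temperature.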

The target of experiment [9] is Nuclear receptor subfamily 1 group I member 2 (Homo sapiens) (UniProt O75469). The experiment can be described thus: CYP3A4 induction through human pregnane X receptor (PXR) by small molecules, qHTS assay (AID 1346984). Further: nearly all actives have a fitted effect of over 40% in size. Put shortly:
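Induction measured in HepG2-based DPX-2 cells co-expressing human PXR and a CYP3A4 promoter-driven luciferase. After a 24-hour compound exposure, cells received CYP3A4 luciferin substrate at 3uM final for 3 hours, and light output was then recorded.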

The target is the same in experiment [10]. Put plainly: Human pregnane X receptor (PXR) activation by small molecules, qHTS assay (AID 1346985). Further: nearly all actives have a fitted effect of over 40% in size. Put shortly:
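DPX-2 cells (HepG2 co-transfected with a PXR response element and a CYP3A4-promoter luciferase construct) were seeded at 2,000 per well, rested 5 hr at 37C, then exposed to DMSO-dissolved compounds for 24 hr. Activation was read as luciferase luminescence.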
On the % scale 0 is the no-effect control and ±100 the full control effect.

Acetylcholinesterase (Homo sapiens), sequence (P22303 whole entry, looked up): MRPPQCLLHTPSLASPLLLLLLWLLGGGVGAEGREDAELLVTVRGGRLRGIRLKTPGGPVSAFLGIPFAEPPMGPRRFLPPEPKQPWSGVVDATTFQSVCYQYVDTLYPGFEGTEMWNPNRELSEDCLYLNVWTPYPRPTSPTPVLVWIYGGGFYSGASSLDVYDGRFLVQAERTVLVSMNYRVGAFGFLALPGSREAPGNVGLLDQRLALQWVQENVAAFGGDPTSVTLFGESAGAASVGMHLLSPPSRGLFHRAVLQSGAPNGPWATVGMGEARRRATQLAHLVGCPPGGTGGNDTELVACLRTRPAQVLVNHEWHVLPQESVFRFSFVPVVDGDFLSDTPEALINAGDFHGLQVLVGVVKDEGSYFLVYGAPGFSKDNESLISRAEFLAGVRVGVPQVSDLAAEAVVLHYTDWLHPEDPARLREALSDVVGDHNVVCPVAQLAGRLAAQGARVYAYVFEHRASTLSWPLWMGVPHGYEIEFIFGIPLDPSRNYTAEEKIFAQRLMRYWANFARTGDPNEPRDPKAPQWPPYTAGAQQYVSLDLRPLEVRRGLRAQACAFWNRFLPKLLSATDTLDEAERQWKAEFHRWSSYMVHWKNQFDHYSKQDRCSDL
Nuclear receptor subfamily 1 group I member 2 (Rattus norvegicus), sequence (Q9R1A7 whole entry, looked up): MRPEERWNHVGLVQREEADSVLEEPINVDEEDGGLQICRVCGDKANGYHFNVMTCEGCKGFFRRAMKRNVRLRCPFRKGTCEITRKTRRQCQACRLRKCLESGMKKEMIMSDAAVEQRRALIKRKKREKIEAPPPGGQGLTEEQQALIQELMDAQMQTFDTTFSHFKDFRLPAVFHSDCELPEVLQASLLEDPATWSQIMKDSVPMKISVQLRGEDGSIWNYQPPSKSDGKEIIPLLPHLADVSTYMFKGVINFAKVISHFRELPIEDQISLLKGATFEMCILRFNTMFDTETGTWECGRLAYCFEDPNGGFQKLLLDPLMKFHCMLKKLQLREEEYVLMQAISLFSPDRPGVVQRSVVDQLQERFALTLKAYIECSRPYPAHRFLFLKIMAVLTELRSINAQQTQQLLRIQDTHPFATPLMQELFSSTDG
Nuclear receptor subfamily 1 group I member 2 (Homo sapiens), sequence (O75469 whole entry, looked up): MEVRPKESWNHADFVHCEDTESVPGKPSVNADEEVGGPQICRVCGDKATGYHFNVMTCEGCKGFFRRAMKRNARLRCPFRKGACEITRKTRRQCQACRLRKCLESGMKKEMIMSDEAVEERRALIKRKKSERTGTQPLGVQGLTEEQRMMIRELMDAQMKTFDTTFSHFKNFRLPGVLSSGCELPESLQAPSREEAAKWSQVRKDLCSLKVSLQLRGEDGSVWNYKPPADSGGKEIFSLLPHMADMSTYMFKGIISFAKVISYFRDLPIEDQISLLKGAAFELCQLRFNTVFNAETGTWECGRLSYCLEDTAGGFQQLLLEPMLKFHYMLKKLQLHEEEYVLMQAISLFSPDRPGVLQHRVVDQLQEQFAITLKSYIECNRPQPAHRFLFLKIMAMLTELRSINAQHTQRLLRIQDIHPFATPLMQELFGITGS

With `c1ccc(N2CCNCC2)cc1`, the Potency entry in experiment [1], in [2], in experiment [3], in experiment [4], in experiment [5] and in [6] was “inactive” throughout. The Potency result in experiment [7] is “inactive”.
`Cc1ncsc1CCCl`: the Potency entry in experiment [1], in [2], in experiment [3], in [4], in [5] and in experiment [9] was “inactive” each time. Besides, the Potency result in [10], in [6] and in [7] was “inactive” throughout. For the same molecule, in experiment [8], the max activation is -0.969%.
With `CNC(=O)Oc1cccc(C(C)C)c1`, the Potency result in [1], in experiment [2], in [3] and in experiment [4] was “inactive” each time.
For `CCN(Cc1ccc(Cl)nc1)/C(=C/[N+](=O)[O-])NC`, the Potency entry in [1], in experiment [2], in [3], in experiment [4], in experiment [5] and in [9] was “inactive” each time. In addition, the Potency result in [10], in experiment [6] and in experiment [7] was “inactive” each time. Besides, in [8], the max activation is -0.716%.
With `CN1C[C@@H](NS(=O)(=O)N(C)C)C[C@@H]2c3cccc4c3c(cn4C)C[C@H]21`, the Potency entry in [1], in [2], in experiment [3], in experiment [4], in [6] and in [7] was “inactive” throughout. Moreover, the Potency in [5] is 23.7 µM (active); in [8], 10 µM (active).
With `COC(=O)C(c1ccccc1)C1CCCCN1` (centres undefined), the Potency result in experiment [1], in experiment [2], in experiment [3], in experiment [4], in [5] and in [9] was “inactive” throughout. Also, the Potency entry in [10], in [6] and in experiment [7] was “inactive” each time. Also, in [8], the max activation was -3.29%.
Regarding `Clc1cccc(N2CCNCC2)c1`, the Potency result in experiment [1], in experiment [2], in [3], in experiment [4], in experiment [5] and in experiment [6] was “inactive” throughout. In experiment [7], the Potency result was “inactive”.
Take `CCCCCCBr`: the Potency result in experiment [1], in experiment [2], in [3] and in [4] was “inactive” in each case.
`CC1(C)C(=O)NC(=O)NC1=O`: the Potency entry in experiment [1], in experiment [2], in [3], in [4], in [5] and in experiment [6] was “inactive” in each case. Besides, in experiment [7], the Potency entry is “inactive”.
As to `COc1ncc(F)c2nc(S(=O)(=O)Nc3c(F)cccc3F)nn12`, the Potency result in experiment [1], in experiment [2], in [3], in [4], in experiment [5] and in [6] was “inactive” each time. Besides, the Potency result in experiment [7] is “inactive”.
For `O=[N+]([O-])c1ccc2c3c(cccc13)CC2`, the Potency result in experiment [1], in experiment [2], in experiment [3], in [4], in experiment [6] and in experiment [7] was “inactive” in each case. Also, in experiment [5], the Potency is 54.5 µM (active).
With `COc1cc(C[C@@H](C)N)c(OC)cc1C`, the Potency result in experiment [1], in experiment [2], in [3], in [4], in [5] and in [6] was “inactive” throughout. The Potency result in [7] was “inactive”.
Consider `O=C(Oc1ccc(Br)cc1)N1CCN2CCC1CC2`, for which the Potency entry in [1], in [2], in experiment [3], in experiment [4], in experiment [5] and in experiment [6] was “inactive” in each case. Besides, the Potency entry in [7] is “inactive”.
`CC(Cl)(Cl)[N+](=O)[O-]`: the Potency entry in [1], in [2], in [3], in experiment [4], in experiment [5] and in experiment [6] was “inactive” in each case. In addition, the Potency result in experiment [7] was “inactive”.
Regarding `COP(=S)(OC)Oc1ccc(S(N)(=O)=O)cc1`, the Potency result in [1], in experiment [2], in experiment [3], in experiment [4], in experiment [5] and in experiment [6] was “inactive” in each case. In addition, the Potency result in [7] is “inactive”.
Consider `CCC(Cl)[N+](=O)[O-]` (centres undefined), for which the Potency entry in experiment [1], in experiment [2], in [3], in experiment [4], in experiment [5] and in experiment [6] was “inactive” each time. In experiment [7], the Potency entry was “inactive”.
With `CN1CCC(N(Cc2ccccc2)c2ccccc2)CC1`, the Potency entry in experiment [1], in [2], in [3], in experiment [4], in experiment [5] and in experiment [6] was “inactive” each time. For the same molecule, the Potency result in [7] is “inactive”.
On to `C[N+](C)=CCl`, for which the Potency result in experiment [1], in experiment [2], in [3], in experiment [4], in experiment [5] and in [6] was “inactive” in each case. In [7], the Potency result was “inactive”.
Consider `CNNC`, for which the Potency result in [1], in [2], in [3], in experiment [4], in experiment [5] and in experiment [6] was “inactive” in each case. Also, the Potency entry in experiment [7] is “inactive”.
Regarding `CCCCOP(=O)(O)OCCCC`, the Potency result in [1], in experiment [2], in experiment [3], in experiment [4], in experiment [5] and in experiment [6] was “inactive” throughout. Further, the Potency result in experiment [7] is “inactive”.
In the case of `Nc1ccccc1Cl`, the Potency result in experiment [1], in experiment [2], in experiment [3], in experiment [4], in experiment [5] and in experiment [6] was “inactive” in each case. For the same molecule, in experiment [7], the Potency entry is “inactive”.
Consider `N#CCCC#N`, for which the Potency result in [1], in experiment [2], in experiment [3], in experiment [4], in experiment [5] and in experiment [6] was “inactive” each time. The Potency result in experiment [7] was “inactive”.
In the case of `COC(=O)C(C)Oc1ccc(Oc2ccc(Cl)cc2Cl)cc1` (centres undefined), the Potency entry in experiment [1], in experiment [2], in [3], in experiment [4], in experiment [5] and in experiment [6] was “inactive” throughout. The Potency result in [7] was “inactive”.
For `BrCCCCCCBr`, the Potency entry in experiment [1], in [2], in [3], in experiment [4], in [5] and in experiment [7] was “inactive” in each case. The Potency in experiment [6] was 63.3 µM (active).
As to `COc1cc(OC)nc(Oc2cccc(Oc3nc(OC)cc(OC)n3)c2C(=O)O)n1`, the Potency result in [1], in [2], in [3], in [4], in [5] and in [6] was “inactive” each time. Moreover, the Potency result in experiment [7] is “inactive”.
Take `COCC(=O)N(c1c(C)cccc1C)N1CCOC1=O`: the Potency entry in [1], in [2], in experiment [3], in experiment [4], in experiment [5] and in [6] was “inactive” in each case. The Potency entry in experiment [7] is “inactive”.
In the case of `Cc1cccc(C#N)c1`, the Potency result in experiment [1], in [2], in experiment [3], in experiment [4], in [5] and in [6] was “inactive” in each case. Also, the Potency result in [7] was “inactive”.
Consider `ClC(Cl)Br`, for which the Potency entry in experiment [1], in experiment [2], in [3], in experiment [4], in experiment [5] and in experiment [6] was “inactive” throughout. Also, the Potency entry in experiment [7] was “inactive”.
As for `ClCCCN1CCN(c2cccc(Cl)c2)CC1`, the Potency entry in experiment [1], in experiment [2], in experiment [3], in experiment [4], in experiment [5] and in experiment [6] was “inactive” each time. Also, the Potency entry in experiment [7] was “inactive”.
As for `COC(=O)c1c(C(F)F)nc(C(F)(F)F)c(C2=NCCS2)c1CC(C)C`, the Potency entry in [1], in experiment [2], in experiment [3], in experiment [4], in experiment [6] and in [7] was “inactive” each time. Also, the Potency in experiment [5] was 0.77 µM (active).
